The values that follow come from PubChem BioAssay.

Several values for one entry are separate records, joined by “and”; a condition that tells them apart may be missing. Equal values may be shown once. Activity calls are given as the source filed them.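 Rule for the calls, unless noted: active = thallium flux through the channel raised or lowered by more than 3 SD from vehicle-only wells, actives on both sides; inactive = the rest.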

A short description of assay [1]: liver-stage malaria parasite growth inhibition, primary screen, cell-based, HepG2, luciferase luminescence, HepG2 viability (AID 624349; in the data active = parasite load remaining mostly below about 12%, no sharp cut-off; inactive = mostly above about 10%;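 note: 100% = mean of DMSO negative control wells on the same plate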). The conditions noted are these: P. berghei liver stage in HepG2, luciferase luminescence, concentration not given here; parasite load remaining: stronger effect = lower value; viability: measured here: HepG2 viability without parasites.
A short description of assay [2]: Cy5 fluorescence interference with SSB-bound oligo, artefact control for HCV NS3 helicase inhibitor project, biochemical, NIH Clinical Collection, E. coli SSB (AID 743268; call rule not given here).
The test system of assay [3] is Hepatitis C virus NS3 helicase. In words: HCV NS3 helicase inhibitors, primary screen, biochemical, fluorescence polarization, NIH Clinical Collection (AID 743270; call rule not given here). The conditions noted are these: NS3 helicase binding to Cy5-dT15 DNA, stronger effect = higher value, concentration not given here. In general terms: Polarisation of emitted light reports the rotation of a fluorescent probe.

For assay [4], the target named is Single-stranded DNA-binding protein (Escherichia coli (strain K12)) (UniProt P0AGE0). Briefly: E. coli SSB displacement from DNA, counter-screen for HCV NS3 helicase inhibitor project, biochemical, fluorescence polarization, NIH Clinical Collection (AID 743271; in the data active = inhibition above about 28%). The conditions noted are these: stronger effect = higher value, concentration not given here. On the technique in general: Counterscreens check selectivity or assay interference.

Assay [5] is described as follows: fluorescence interference in NS3h assay format, artefact control for HCV NS3 helicase inhibitor project, biochemical, NIH Clinical Collection (AID 743272; call rule not given here;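 note: HCV NS3 helicase with a Cy5 labelled single stranded DNA probe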). The conditions noted are these: fluorescence interference counterscreen, stronger effect = lower value.
Assay [6] is described as follows: modulation of C. elegans fzo-1 (AID 1259413; call rule not given here;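 note: fzo-1 mutant C. elegans worms in liquid wells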). The conditions noted are these: C. elegans fzo-1 modulator screen, mean read-out; stronger effect = higher value.
A short description of assay [7]: sensitizers of A549 cells to miR-34 induction, primary screen, imaging, A549 dox-inducible miR-34, nuclei and caspase counts (AID 1347080;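 active = compounds whose cell count with miR-34 switched on is under 0.7 times the count with it off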). Conditions: A549 miR-34 inducible, Hoechst nuclei count, 48 h.
The nature of assay [8]: viability rescue of complex I mutant cybrids, primary screen, cell-based, galactose medium, ATP luminescence (AID 1645843;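 active = z-score of at least 1.8 in each of two replicates, scored against plate mean and spread of sample wells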;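 note: positive z means more ATP and so rescue of galactose-driven cybrid death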). The conditions noted are these: complex I mutant cybrid cells, 72 h, stronger effect = higher value.
In another assay the test system is F380Y. Briefly: modulators of BK channel variants, profiling panel, selectivity assay, cell-based, U2OS BacMam, thallium flux, beta subunits (AID 1259406).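 Note: initial slope of Thallos dye fluorescence rise after thallium is added; log ratio against the mean of 0.3% DMSO vehicle wells on the same plate.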 The conditions noted are these: at 30 µM.
Another assay has as its system F380Y/beta1. The assay is described as above. The conditions noted are these: at 30 µM.
The next assay concerns F380Y/beta2Delta. Described as above. Conditions: at 30 µM.
The test system of the next assay is F380Y/beta4. Described as above. Conditions: at 30 µM.
The target of assay [9] is Calcium-activated potassium channel subunit alpha-1 (Homo sapiens) + Leucine-rich repeat-containing protein 26 (Homo sapiens) (UniProt Q12791+Q2I0M4). The description is as above. The conditions noted are these: F380Y/Slo1WT/gamma1, at 30 µM.
The test system of the next assay is R275C. Described as above. The conditions noted are these: at 30 µM.
For the next assay, the system named is R275C/beta1. Described as above. Conditions: at 30 µM.
In a further assay the test system is R275C/beta2Delta. Described as above. Conditions: at 30 µM.
A further assay concerns R275C/beta4. The assay is described as above. Conditions: at 30 µM.
The subject of a further assay is R275C/Slo1WT/beta2. Described as above. Conditions: at 30 µM.
Assay [10] in a line: survival rescue of mitochondrial mutant cells in low glucose, primary screen, MELAS cybrids, Rieske KO mouse fibroblasts, CellTiter-Glo (AID 1508586;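 active = mean z-score across replicates of 1.96 or higher in either the MELAS or the Rieske mutant cell line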;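 note: z relative to plate mean and SD of compound and empty wells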). (Cellular ATP, detected with luciferase, serves as a proxy for viable cell number.)

Sequence of Calcium-activated potassium channel subunit alpha-1 (Homo sapiens) + Leucine-rich repeat-containing protein 26 (Homo sapiens) (Q2I0M4 whole entry, looked up, one chain of several): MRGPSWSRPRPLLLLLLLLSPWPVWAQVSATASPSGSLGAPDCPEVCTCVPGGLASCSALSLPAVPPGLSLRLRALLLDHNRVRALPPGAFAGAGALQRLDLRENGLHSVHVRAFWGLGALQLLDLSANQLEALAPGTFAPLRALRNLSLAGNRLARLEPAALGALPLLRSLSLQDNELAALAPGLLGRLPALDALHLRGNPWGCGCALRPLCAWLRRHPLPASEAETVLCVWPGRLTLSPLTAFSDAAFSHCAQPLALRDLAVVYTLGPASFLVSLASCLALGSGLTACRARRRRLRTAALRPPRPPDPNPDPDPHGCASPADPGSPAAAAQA

As a reminder, the viability is a read-out of living cells in per cent, often relative to untreated cells. A word on the inhibition: it is the drop in the measured response relative to a control, in per cent. Turning to `CC[C@H]1OC(=O)[C@H](C)[C@@H](O[C@H]2C[C@@](C)(OC)[C@@H](O)[C@H](C)O2)[C@H](C)[C@@H](O[C@@H]2O[C@H](C)C[C@H](N(C)C)[C@H]2O)[C@](C)(O)C[C@@H](C)CN(C)[C@H](C)[C@@H](O)[C@]1(C)O`, the parasite load remaining in assay [1] is 58.8% (inactive) and 152% (inactive) and 299% (inactive). Further, the viability in assay [1] was 118% and 82.2% and 91.4%. The fluorescence ratio was 1.05 (inactive) in assay [2] and 1.02 (inactive) in assay [5]. Besides, the inhibition in [3] was 1.36% (inactive); in assay [4], -1.24% (inactive). Besides, in assay [6], the mean signal is 266 (inactive). The fold change in assay [7] (stronger effect = lower value, cell number ratio, induced over uninduced) was 0.953 (inactive) and 0.891 (inactive); in assay [7] (measured here: relative caspase fold change +Dox/-Dox) it was 2.3 and 7.33. For the same compound, the cell count was 9960 and 9940 in assay [7] (measured here: total cells with miR-34 induction, stronger effect = lower value); 10500 and 11200 in assay [7] (measured here: total cells without miR-34 induction). In addition, the z-score in [8] is 1.2 (inactive). The log fold change Tl+ flux in the assay with F380Y is 0.0649 (inactive); in the assay with F380Y/beta1 it was 0.00314 (inactive); in the assay on F380Y/beta2Delta, 0.0029 (inactive); with F380Y/beta4, -0.0644 (inactive); in assay [9], -0.014 (inactive); in the assay on R275C, 0.011 (inactive). The log fold change Tl+ flux was 0.0228 (inactive) with R275C/beta1, -0.0452 (inactive) in the assay with R275C/beta2Delta, -0.073 (inactive) in the assay with R275C/beta4 and 0.026 (inactive) in the assay with R275C/Slo1WT/beta2.

On to `Cc1c(C(=O)NN2CCCCC2)nn(-c2ccc(Cl)cc2Cl)c1-c1ccc(I)cc1`, for which, in assay [1], the parasite load remaining was 23% (inactive). Moreover, the viability in assay [1] was 70.4%. Also, the fluorescence ratio in assay [2] is 0.91 (inactive); in [5], 0.92 (inactive). For the same compound, the inhibition in assay [3] is 0.66% (inactive). Besides, in [6], the mean signal was 229 (inactive). The z-score in assay [10] (MELAS cybrid survival, CellTiter-Glo 48 h, stronger effect = higher value) was -0.338 (inactive); in [10] (Rieske KO mouse fibroblast survival, CellTiter-Glo 72 h), -0.0666; in [8], -1.88 (inactive) and -0.83 (inactive). The log fold change Tl+ flux in the assay with F380Y is 0.00861 (inactive); in the assay on F380Y/beta1, -0.0372 (inactive); with F380Y/beta2Delta, -0.0265 (inactive); in the assay with F380Y/beta4, -0.0348 (inactive); in assay [9], -0.0487 (inactive); in the assay with R275C, 0.0781 (inactive). Also, the log fold change Tl+ flux with R275C/beta1 was 0.0181 (inactive); in the assay on R275C/beta2Delta, -0.00675 (inactive); with R275C/beta4, 0.0297 (inactive); in the assay on R275C/Slo1WT/beta2, 0.0305 (inactive).

On to `CN1CC(=O)N2[C@H](c3ccc4c(c3)OCO4)c3[nH]c4ccccc4c3C[C@@H]2C1=O`, for which the parasite load remaining in [1] is 101% (inactive). For the same compound, the viability in assay [1] turned out to be 81.8%. In addition, the fluorescence ratio in [2] and in assay [5] was 1 (inactive) throughout. The inhibition in [3] is -0.4% (inactive); in [4], -0.1% (inactive). Moreover, in assay [6], the mean signal was 261 (inactive). Further, the log fold change Tl+ flux is 0.0711 (inactive) with F380Y; 0.0938 (inactive) with F380Y/beta1; 0.00366 (inactive) with F380Y/beta2Delta; 0.0361 (inactive) in the assay on F380Y/beta4; -0.0237 (inactive) in assay [9]; -0.0348 (inactive) in the assay with R275C. For the same compound, the log fold change Tl+ flux in the assay on R275C/beta1 was 0.198 (active); in the assay with R275C/beta2Delta it was 0.0543 (inactive); with R275C/beta4, 0.0558 (inactive); with R275C/Slo1WT/beta2, 0.00498 (inactive).

Consider `CCOC(=O)CN(C=NC#N)c1ccc(OC)cc1`, for which the log fold change Tl+ flux in the assay on F380Y is -0.0235 (inactive); in the assay with F380Y/beta1 it was 0.0113 (inactive); in the assay on F380Y/beta2Delta, -0.0114 (inactive); with F380Y/beta4 it was 0.0329 (inactive); in [9] it was 0.0663 (inactive); in the assay on R275C it was 0.0146 (inactive). Besides, the log fold change Tl+ flux in the assay on R275C/beta1 is -0.0574 (inactive); in the assay with R275C/beta2Delta it was -0.0152 (inactive); with R275C/beta4, -0.00948 (inactive); in the assay on R275C/Slo1WT/beta2, 0.0303 (inactive).
